This is an account of results in PubChem BioAssay AID488839 (Broad Institute, 2010).

Among all 330,000 compounds or so, about 35 (0.01%) were called active. These entries were drawn from the full list. A number with no mark means an inactive call.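 The calls were made as follows: active = highest replicate inhibition of at least 50% and at least 75% of replicates reaching 50%; inconclusive = only one of the two criteria met; inactive = both criteria failed.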

The experiment deals with Cyclin-dependent kinase 5 (Homo sapiens) + Cyclin-dependent kinase 5 activator 1 (Homo sapiens) (UniProt Q00535+Q15078). Description: inhibitors of human CDK5/p35 kinase, primary screen, biochemical, single concentration (AID 488839).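 Also: plate controls were DMSO neutral control for no effect and GW8510 at 10 µM for full effect.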 The conditions noted are these: Recombinant CDK5/p35, ADP-Glo luminescence, 60 min; at 10 µM; active compounds read high.
Chain of Cyclin-dependent kinase 5 (Homo sapiens) + Cyclin-dependent kinase 5 activator 1 (Homo sapiens) (Q00535 whole entry, looked up): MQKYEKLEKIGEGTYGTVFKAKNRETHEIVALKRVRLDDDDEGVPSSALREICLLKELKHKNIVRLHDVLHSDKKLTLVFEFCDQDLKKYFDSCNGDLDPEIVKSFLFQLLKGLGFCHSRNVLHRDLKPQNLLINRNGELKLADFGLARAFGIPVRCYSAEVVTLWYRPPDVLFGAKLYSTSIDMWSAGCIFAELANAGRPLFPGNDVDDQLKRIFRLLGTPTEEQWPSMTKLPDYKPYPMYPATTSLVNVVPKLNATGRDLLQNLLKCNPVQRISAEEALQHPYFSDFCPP
Chain of Cyclin-dependent kinase 5 (Homo sapiens) + Cyclin-dependent kinase 5 activator 1 (Homo sapiens) (Q15078 whole entry, looked up): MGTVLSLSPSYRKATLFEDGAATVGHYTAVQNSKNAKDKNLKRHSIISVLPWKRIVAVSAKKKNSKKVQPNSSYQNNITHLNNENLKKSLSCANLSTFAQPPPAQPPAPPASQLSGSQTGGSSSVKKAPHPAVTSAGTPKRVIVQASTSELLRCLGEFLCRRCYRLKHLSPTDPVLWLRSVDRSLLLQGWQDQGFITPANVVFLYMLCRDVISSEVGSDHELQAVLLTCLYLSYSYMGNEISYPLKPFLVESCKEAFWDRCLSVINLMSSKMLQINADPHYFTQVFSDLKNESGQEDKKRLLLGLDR
With `Cc1nnc(SC(C(=O)c2ccccc2)c2ccccc2)[nH]c1=O` (stereo not given), the inhibition (usually the relative decrease from the control value, in per cent) is 0.641%.

As for `COc1cccc(CN2C(=O)CCC2(C)C(=O)NC2CCCCCC2)c1` (stereo not given), the inhibition is 1.09%.

On to `COc1cccc2c1OCC(C(=O)NCc1ccc(Cl)cc1Cl)=C2`, for which the inhibition is -2.22%.

Turning to `COc1ccc(CCNC(=O)CCC(=O)NC2CCCCC2)cc1OC`, the inhibition is 1.39%.

Take `CC(=O)Nc1ccc(NC(=O)C(C)OC(=O)C2CC(=O)N(CCc3ccccc3)C2)cc1` (stereo not given): the inhibition is -2.5%.

Turning to `CC1(C)CC(=O)C(C2=NC(C)(C)Cc3ccccc32)=C(O)C1`, the inhibition is 0.357%.

As to `COc1ccc(-n2nc3c(c2NC(=O)c2ccc(N4C(=O)CCC4=O)cc2)CSC3)cc1`, the inhibition was 2.36%.

With `Brc1ccc(-c2n(-c3ccccn3)c3ccccc3[n+]2-c2ccccn2)cc1`, the inhibition was 3.32%.

For the molecule `C=CCNC(=S)NNc1ncnc2sc3c(c12)CC(C)(C)OC3`, the inhibition is -1.36%.

As to `Cc1ccc(S(=O)(=O)N2C3C=CC(C3)C2C(=O)O)cc1` (stereo not given), the inhibition is -7.35%.

Consider `O=C(Cn1cnc2c(OCc3ccccc3)ncnc21)NCCCn1ccnc1`, for which the inhibition is 1.18%.

`CC(C)c1ccc(Nc2nnc(SCC(=O)c3nnc(-c4ccccc4)o3)s2)cc1`: the inhibition is 1.49%.

Take `Cc1cc(C(C)(C)C)cc(S(=O)(=O)Nc2ccc(C(=O)O)cc2)c1C`: the inhibition was 0.418%.

`Cc1ccc(SCC2=NNC(=O)C2)cc1`: the inhibition is 0.0205%.

As to `CC(C)C(NC(=O)c1c(F)cccc1F)C(=O)NCc1ccncc1` (stereo not given), the inhibition was -1.58%.

On to `Cc1ccc(N(C(=O)c2ccc(S(=O)(=O)N(C)C)cc2)C2C=CS(=O)(=O)C2)cc1` (stereo not given), for which the inhibition is 1.14%.

`COc1ccc(Cl)cc1NC(=O)CN(C)Cc1ccc(OC)c(OC)c1`: the inhibition was -3.62%.

In the case of `CCOC(=O)N1CCC(NC(=O)Cn2cc3c(n2)CCCCC3)CC1`, the inhibition was 3.25%.

As for `CCCc1nc2oc3c(=O)[nH]cnc3c2c2c1COC(C)(C)C2`, the inhibition is -0.359%.

As for `CCOC(=O)c1c(NC(C)=O)sc2c(O)c(Br)ccc12`, the inhibition was -0.579%.

For the molecule `Cc1ccc(C)c(NC(=O)COC(=O)CSc2ccccc2)c1`, the inhibition was -0.511%.

Take `CCc1cc2c(=O)c(-c3nc4ccccc4n3C)c(CCCC(=O)O)oc2cc1OC(=O)C(C)(C)C`: the inhibition is -1.94%.

On to `O=C(CN1CCOCC1)Nc1c2c(nc3c1CCC3)CCC2`, for which the inhibition was -2.33%.

Consider `O=C(COC(=O)CNC(=O)C1CCCCC1)NCc1ccccc1`, for which the inhibition was 1.54%.

Consider `CCCCc1nc(SCC(=O)Nc2nnc(C(C)C)s2)n[nH]1`, for which the inhibition is -0.0356%.
